# Results from paper PMC7862700, “An all-to-all approach to the identification of sequence-specific readers for epigenetic DNA modifications on cytosine”.
# What was measured:
# Test in all cases: DAPPL (digital affinity profiling via proximity ligation, sequencing); 10 mM Tris-HCl pH 7.5, 50 mM NaCl, 1 mM DTT, 4% glycerol, room temperature, 30 min; GST-TFs on glutathione beads, 16-mer random dsDNA library, 0.1% formaldehyde crosslink after washing; high values mean tight binding
# [1] = target: T1, FEV (Homo sapiens, UniProt Q99581 1-238); details: protein: recombinant; tags: N-terminal GST; dsDNA, one strand shown
# T1 sequence: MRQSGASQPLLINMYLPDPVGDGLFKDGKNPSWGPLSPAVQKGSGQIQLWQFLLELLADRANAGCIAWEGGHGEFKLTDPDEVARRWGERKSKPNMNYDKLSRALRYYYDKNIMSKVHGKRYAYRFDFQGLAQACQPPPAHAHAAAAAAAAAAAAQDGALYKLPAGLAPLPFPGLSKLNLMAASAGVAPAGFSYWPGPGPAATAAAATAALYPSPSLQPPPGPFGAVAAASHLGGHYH
# Method in brief: (§1)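 Sequencing on an Illumina NextSeq500 followed washing, crosslinking with 0.1% formaldehyde, proximity ligation (BsaI/T4 ligase, 1 h, 37 °C) and PCR amplification of pools that had been incubated for 30 min at room temperature with 200 nmole of a random double-stranded 16-mer DNA library in Tris/NaCl/DTT/glycerol buffer. Each pool held DNA-barcoded human transcription factors, expressed in yeast as GST fusions and captured on glutathione beads, plus a tag-only sample. Binding signal is a hexamer's read frequency for a factor divided by its frequency in the tag-only sample.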
# [2] = target: ETV5 (Homo sapiens, UniProt P41161 1-510); details: protein: recombinant; tags: N-terminal GST; dsDNA, one strand shown
# Chain of ETV5 (P41161 whole entry): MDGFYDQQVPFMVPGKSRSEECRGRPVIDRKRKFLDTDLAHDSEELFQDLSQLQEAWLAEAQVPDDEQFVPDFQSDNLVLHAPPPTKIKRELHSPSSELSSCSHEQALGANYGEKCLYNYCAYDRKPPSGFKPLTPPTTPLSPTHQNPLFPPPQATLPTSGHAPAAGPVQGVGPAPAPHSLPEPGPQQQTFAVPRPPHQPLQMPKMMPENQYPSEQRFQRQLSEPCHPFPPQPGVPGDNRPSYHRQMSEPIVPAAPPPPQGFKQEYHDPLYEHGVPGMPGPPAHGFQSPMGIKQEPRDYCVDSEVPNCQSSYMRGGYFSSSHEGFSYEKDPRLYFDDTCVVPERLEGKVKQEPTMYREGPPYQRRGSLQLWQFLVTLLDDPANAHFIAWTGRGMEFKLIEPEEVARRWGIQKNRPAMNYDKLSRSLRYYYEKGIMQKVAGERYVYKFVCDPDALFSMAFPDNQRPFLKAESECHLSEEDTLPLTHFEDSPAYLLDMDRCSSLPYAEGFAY
# Method in brief: as §1
# [3] = target: HSF1 (Homo sapiens, UniProt Q00613 1-529); details: protein: recombinant; tags: N-terminal GST; chain copies: 3; dsDNA, one strand shown
# Chain of HSF1 (Q00613 whole entry): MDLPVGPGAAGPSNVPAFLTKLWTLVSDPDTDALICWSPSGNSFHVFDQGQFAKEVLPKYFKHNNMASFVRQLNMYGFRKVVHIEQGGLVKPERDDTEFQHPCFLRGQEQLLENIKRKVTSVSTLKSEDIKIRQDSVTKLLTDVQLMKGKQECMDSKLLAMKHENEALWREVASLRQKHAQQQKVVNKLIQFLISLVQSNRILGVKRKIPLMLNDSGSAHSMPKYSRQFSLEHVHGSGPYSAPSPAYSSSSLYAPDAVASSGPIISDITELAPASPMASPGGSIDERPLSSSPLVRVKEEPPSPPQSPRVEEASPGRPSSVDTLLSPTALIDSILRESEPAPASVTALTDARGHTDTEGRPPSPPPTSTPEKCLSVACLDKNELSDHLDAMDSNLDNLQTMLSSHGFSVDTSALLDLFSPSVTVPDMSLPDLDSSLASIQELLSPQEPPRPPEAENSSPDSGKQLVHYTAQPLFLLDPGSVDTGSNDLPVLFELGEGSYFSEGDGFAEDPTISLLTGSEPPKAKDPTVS
# Method in brief: as §1
# [4] = target: T2, SPIC (Homo sapiens, UniProt Q8N5J4 1-248); details: protein: recombinant; tags: N-terminal GST; dsDNA, one strand shown
# T2 sequence: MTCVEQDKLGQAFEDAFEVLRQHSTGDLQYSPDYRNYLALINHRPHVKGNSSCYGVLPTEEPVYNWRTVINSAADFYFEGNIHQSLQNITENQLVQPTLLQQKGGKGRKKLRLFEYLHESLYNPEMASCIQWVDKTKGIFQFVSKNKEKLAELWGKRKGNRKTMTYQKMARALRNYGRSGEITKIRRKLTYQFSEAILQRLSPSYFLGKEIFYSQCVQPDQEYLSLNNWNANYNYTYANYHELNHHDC
# Method in brief: as §1
# [5] = target: ELF4 (Homo sapiens, UniProt Q99607 1-663); details: protein: recombinant; tags: N-terminal GST; dsDNA, one strand shown
# Chain of ELF4 (Q99607 whole entry): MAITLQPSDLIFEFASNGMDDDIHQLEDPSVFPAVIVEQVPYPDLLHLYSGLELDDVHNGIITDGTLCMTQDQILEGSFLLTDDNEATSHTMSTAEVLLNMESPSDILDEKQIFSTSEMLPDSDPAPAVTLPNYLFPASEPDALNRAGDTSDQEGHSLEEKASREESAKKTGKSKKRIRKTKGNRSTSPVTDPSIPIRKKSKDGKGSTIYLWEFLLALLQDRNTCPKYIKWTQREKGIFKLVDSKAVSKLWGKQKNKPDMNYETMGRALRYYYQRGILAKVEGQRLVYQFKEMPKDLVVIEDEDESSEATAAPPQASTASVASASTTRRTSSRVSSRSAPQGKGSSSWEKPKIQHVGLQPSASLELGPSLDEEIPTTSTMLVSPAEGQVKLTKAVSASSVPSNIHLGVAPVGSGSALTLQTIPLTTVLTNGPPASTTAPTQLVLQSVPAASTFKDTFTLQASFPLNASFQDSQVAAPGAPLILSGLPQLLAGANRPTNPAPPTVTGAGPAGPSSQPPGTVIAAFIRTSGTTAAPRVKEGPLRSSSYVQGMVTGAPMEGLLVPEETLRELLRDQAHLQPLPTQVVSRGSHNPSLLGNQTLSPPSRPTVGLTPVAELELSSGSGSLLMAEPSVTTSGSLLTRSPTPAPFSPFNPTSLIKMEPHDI
# Method in brief: as §1
# [6] = target: T3, ELK4 (Homo sapiens, UniProt P28324-2 1-405); details: protein: recombinant; tags: N-terminal GST; dsDNA, one strand shown
# T3 sequence: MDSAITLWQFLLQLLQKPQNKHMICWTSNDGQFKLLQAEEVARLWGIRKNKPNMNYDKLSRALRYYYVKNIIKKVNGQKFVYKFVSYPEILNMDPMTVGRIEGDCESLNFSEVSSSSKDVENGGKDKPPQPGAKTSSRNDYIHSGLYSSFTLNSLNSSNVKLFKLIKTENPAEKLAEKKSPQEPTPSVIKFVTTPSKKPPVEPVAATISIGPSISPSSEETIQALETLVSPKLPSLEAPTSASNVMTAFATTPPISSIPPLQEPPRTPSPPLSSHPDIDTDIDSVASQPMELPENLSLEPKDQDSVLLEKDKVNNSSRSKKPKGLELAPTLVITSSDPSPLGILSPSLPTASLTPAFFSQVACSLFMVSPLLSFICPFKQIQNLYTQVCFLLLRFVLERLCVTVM
# Method in brief: as §1
# [7] = target: T4, ETV2 (Homo sapiens, UniProt O00321 1-342); details: protein: recombinant; tags: N-terminal GST; dsDNA, one strand shown
# T4 sequence: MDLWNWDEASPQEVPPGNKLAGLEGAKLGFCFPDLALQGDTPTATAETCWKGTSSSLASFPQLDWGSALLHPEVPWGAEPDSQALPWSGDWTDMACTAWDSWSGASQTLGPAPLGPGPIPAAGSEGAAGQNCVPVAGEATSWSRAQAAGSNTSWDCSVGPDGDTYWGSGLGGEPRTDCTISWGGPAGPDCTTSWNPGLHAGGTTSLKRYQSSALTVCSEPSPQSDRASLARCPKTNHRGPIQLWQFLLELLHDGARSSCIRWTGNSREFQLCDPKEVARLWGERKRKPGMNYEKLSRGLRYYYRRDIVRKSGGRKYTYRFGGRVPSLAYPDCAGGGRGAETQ
# Method in brief: as §1
# [8] = target: T5, ELF3 (Homo sapiens, UniProt P78545 1-371); details: protein: recombinant; tags: N-terminal GST; dsDNA, one strand shown
# T5 sequence: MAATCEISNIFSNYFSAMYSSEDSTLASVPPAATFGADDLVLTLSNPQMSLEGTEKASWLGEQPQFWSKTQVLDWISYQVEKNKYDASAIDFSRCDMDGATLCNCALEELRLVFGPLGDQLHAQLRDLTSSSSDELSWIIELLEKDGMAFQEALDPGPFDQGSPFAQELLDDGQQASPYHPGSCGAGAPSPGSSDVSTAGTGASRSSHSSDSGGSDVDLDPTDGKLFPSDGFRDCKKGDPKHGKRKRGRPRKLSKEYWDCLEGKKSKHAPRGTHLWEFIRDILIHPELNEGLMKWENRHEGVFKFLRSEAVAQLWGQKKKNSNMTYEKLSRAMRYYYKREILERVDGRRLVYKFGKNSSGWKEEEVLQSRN
# Method in brief: as §1
# [9] = target: CRX (Homo sapiens, UniProt O43186 1-299); details: protein: recombinant; tags: N-terminal GST; dsDNA, one strand shown
# Chain of CRX (O43186 whole entry): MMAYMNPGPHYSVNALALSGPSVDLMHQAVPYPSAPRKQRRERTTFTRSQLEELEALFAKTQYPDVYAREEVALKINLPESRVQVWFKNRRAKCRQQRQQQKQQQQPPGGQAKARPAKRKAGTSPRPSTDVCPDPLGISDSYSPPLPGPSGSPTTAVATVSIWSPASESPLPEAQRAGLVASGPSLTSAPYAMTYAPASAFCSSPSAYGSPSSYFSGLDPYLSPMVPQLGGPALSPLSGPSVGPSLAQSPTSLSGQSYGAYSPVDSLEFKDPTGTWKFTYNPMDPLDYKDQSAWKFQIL
# Method in brief: as §1
# [10] = target: T6, ERF (Homo sapiens, UniProt P50548 1-548); details: protein: recombinant; tags: N-terminal GST; dsDNA, one strand shown
# T6 sequence: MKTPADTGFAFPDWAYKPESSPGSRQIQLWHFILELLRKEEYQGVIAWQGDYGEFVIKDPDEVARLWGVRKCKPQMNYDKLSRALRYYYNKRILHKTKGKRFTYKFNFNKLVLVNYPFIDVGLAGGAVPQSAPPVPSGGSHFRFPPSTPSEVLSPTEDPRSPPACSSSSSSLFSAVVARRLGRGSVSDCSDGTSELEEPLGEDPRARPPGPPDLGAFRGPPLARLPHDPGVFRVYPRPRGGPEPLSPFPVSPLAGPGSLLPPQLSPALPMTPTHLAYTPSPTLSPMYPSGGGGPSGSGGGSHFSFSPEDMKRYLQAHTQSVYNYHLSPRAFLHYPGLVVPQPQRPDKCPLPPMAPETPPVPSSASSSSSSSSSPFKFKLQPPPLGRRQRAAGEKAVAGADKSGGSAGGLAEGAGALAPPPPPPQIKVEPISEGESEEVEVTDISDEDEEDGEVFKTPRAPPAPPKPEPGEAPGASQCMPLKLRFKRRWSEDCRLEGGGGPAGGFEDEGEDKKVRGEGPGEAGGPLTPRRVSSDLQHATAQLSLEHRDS
# Method in brief: as §1
# [11] = target: T7, ETV3L (Homo sapiens, UniProt Q6ZN32 1-361); details: protein: recombinant; tags: N-terminal GST; dsDNA, one strand shown
# T7 sequence: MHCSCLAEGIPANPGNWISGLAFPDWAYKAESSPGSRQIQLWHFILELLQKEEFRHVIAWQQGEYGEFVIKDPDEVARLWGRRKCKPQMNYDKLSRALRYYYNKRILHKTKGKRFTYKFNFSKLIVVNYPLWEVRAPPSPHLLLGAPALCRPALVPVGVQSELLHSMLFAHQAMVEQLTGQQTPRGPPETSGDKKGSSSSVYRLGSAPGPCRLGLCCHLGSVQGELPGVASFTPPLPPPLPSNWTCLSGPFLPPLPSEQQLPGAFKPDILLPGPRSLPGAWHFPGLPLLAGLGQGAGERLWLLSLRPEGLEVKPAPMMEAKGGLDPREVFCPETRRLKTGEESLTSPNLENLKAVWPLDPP
# Method in brief: as §1
# [12] = target: T8, ETS2 (Homo sapiens, UniProt P15036 1-469); details: protein: recombinant; tags: N-terminal GST; dsDNA, one strand shown
# T8 sequence: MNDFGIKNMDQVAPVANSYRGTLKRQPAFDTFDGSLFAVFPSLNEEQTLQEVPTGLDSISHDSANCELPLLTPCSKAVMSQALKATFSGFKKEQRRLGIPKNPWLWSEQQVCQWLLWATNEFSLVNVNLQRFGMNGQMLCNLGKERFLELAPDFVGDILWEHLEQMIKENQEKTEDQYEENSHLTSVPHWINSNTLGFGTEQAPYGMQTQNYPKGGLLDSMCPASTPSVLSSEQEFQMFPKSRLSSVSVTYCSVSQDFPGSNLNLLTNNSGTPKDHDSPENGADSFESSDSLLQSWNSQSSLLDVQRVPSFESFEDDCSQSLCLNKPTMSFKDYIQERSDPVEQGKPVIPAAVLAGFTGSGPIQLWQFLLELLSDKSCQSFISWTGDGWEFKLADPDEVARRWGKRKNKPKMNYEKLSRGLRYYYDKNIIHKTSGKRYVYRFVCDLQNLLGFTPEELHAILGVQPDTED
# Method in brief: as §1
# [13] = target: T9, SPDEF (Homo sapiens, UniProt O95238 1-335); details: protein: recombinant; tags: N-terminal GST; dsDNA, one strand shown
# T9 sequence: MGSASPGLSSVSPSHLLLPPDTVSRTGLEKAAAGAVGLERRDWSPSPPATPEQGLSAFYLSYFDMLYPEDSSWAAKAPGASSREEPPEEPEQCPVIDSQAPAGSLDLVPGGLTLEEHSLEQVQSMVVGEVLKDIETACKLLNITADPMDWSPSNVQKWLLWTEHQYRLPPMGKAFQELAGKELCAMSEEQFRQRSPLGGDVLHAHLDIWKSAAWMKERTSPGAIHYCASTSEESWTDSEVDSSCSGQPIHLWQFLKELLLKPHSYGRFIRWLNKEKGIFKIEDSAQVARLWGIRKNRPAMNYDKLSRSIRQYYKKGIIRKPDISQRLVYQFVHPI
# Method in brief: as §1
# [14] = target: T10, ETV7 (Homo sapiens, UniProt Q9Y603 1-341); details: protein: recombinant; tags: N-terminal GST; dsDNA, one strand shown
# T10 sequence: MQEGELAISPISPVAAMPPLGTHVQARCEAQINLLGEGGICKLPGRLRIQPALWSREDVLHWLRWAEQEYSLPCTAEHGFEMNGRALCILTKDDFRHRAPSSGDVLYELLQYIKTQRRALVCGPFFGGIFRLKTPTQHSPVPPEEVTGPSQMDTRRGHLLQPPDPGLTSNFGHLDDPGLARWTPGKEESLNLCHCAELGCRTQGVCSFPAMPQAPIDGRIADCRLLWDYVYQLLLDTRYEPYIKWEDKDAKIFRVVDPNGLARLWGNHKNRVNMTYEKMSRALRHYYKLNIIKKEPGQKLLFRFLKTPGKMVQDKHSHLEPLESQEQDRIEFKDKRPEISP
# Method in brief: as §1
# [15] = target: T11, ELF5 (Homo sapiens, UniProt Q9UKW6-2 1-255); details: protein: recombinant; tags: N-terminal GST; dsDNA, one strand shown
# T11 sequence: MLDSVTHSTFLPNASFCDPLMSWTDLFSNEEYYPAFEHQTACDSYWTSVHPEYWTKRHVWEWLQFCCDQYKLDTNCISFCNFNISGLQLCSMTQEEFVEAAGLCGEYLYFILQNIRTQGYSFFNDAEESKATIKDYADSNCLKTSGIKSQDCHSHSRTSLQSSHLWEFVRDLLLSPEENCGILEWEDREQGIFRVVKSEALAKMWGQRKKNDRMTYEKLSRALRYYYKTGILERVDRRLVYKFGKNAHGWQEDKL
# Method in brief: as §1
# [16] = target: T12, ETV3 (Homo sapiens, UniProt P41162-2 1-143); details: protein: recombinant; tags: N-terminal GST; dsDNA, one strand shown
# T12 sequence: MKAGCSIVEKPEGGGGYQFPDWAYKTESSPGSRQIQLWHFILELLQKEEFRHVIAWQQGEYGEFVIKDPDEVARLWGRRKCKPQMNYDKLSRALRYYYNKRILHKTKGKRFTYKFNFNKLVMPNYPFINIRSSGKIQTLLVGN
# Method in brief: as §1
# [17] = target: ETV6 (Homo sapiens, UniProt P41212 1-452); details: protein: recombinant; tags: N-terminal GST; dsDNA, one strand shown
# Chain of ETV6 (P41212 whole entry): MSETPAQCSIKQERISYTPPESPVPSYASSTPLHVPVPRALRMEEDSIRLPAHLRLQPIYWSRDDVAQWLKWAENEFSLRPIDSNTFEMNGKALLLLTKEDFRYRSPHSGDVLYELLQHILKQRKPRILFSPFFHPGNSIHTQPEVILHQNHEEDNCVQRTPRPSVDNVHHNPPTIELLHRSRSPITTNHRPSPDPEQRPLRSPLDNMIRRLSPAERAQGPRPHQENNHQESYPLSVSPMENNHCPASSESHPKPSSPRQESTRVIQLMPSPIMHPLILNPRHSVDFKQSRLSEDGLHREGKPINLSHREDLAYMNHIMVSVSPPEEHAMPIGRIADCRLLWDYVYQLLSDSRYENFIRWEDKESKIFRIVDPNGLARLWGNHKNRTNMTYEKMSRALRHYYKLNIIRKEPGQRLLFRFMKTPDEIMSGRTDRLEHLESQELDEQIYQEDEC
# Method in brief: as §1
sequence,measurement,setting,value
CGATAT,binding signal,[1],"1.07 fold enrichment (6-mer frequency, TF over GST control)"
same,binding signal,[2],"1.05 fold enrichment (6-mer frequency, TF over GST control)"
same,binding signal,[3],"1.06 fold enrichment (6-mer frequency, TF over GST control)"
same,binding signal,[4],"1.11 fold enrichment (6-mer frequency, TF over GST control)"
same,binding signal,[5],"1.11 fold enrichment (6-mer frequency, TF over GST control)"
same,binding signal,[6],"1.19 fold enrichment (6-mer frequency, TF over GST control)"
same,binding signal,[7],"1.19 fold enrichment (6-mer frequency, TF over GST control)"
same,binding signal,[8],"1.14 fold enrichment (6-mer frequency, TF over GST control)"
same,binding signal,[9],"1.03 fold enrichment (6-mer frequency, TF over GST control)"
same,binding signal,[10],"1.1 fold enrichment (6-mer frequency, TF over GST control)"
same,binding signal,[11],"1.14 fold enrichment (6-mer frequency, TF over GST control)"
same,binding signal,[12],"1.12 fold enrichment (6-mer frequency, TF over GST control)"
same,binding signal,[13],"1.06 fold enrichment (6-mer frequency, TF over GST control)"
same,binding signal,[14],"1.11 fold enrichment (6-mer frequency, TF over GST control)"
same,binding signal,[15],"1.06 fold enrichment (6-mer frequency, TF over GST control)"
same,binding signal,[16],"1.03 fold enrichment (6-mer frequency, TF over GST control)"
same,binding signal,[17],"1.06 fold enrichment (6-mer frequency, TF over GST control)"
